# Assay outcomes as filed in PubChem BioAssay.
# VDR inh: Inhibitors of the vitamin D receptor (VDR): qHTS. VDR-SRC2-3 peptide fluorescence polarization, 2 h. Potency, µM, for the others: max response, negative = inhibition, actives largely listed as inhibitors. 400,000 compounds, 0.93% hits. AID 504847, 2011
#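 Fluorescence polarization assay of small-molecule disruption of VDR binding to coregulator peptide SRC2-3. Compounds and controls pin-transferred, then read after 2 h incubation at ambient room temperature.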
# TrxR1 inh: qHTS Assay for Inhibitors of Mammalian Selenoprotein Thioredoxin Reductase 1 (TrxR1): qHTS | recombinant rTrxR1, NADPH fluorescence consumption, selenite substrate | 390,000 compounds, 1% hits | Potency, µM (series often up to 114 µM), without a hit: top-dose activity change, negative = inhibition, most hits filed as inhibitors | AID 588453, 2011; also: nearly all actives have a fitted effect of over 65% in size
# Target sequence (O89049 whole entry, looked up): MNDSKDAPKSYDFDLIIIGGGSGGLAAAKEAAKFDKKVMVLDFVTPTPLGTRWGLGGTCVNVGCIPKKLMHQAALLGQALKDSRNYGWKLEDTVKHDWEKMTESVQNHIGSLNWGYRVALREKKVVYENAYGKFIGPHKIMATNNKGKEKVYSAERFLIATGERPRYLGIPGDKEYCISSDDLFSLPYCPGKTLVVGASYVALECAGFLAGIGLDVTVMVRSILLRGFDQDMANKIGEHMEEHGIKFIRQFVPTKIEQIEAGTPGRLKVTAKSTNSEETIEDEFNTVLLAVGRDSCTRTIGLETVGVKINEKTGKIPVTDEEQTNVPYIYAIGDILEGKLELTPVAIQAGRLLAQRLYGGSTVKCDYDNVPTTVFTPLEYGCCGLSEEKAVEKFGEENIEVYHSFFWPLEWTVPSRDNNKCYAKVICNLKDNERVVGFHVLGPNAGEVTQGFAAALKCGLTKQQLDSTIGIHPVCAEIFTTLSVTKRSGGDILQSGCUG
#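 Rat TrxR1 (90 nM in the dispensed reagent) was pre-reduced with 400 uM NADPH for 5 min at room temperature, then incubated with compound for 15 min. After 400 uM selenite was added, NADPH fluorescence (Ex 340/Em 450 nm) was followed for 8 min.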
# KAT2A inh: qHTS Assay for Inhibitors of GCN5L2; Histone acetyltransferase KAT2A (Homo sapiens), Q92830; Potency, µM (series often up to 58.9 µM), for the others: at the top dose activity change, negative = inhibition, usual class: inhibitors; 390,000 compounds, 0.21% hits; GCN5L2 HAT assay, ThioGlo1 CoA-SH fluorescence
#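 Compounds, pin-transferred from DMSO stocks, meet 20nM GCN5L2 for 15 min before the reaction begins with H3(1-25) peptide (75uM) and acetyl-CoA (70uM). Thiol-reactive ThioGlo1 reports CoA release over 20 min at room temperature.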
# TrxR1 substrate: qHTS Assay for Substrates of Mammalian Selenoprotein Thioredoxin Reductase 1 (TrxR1): qHTS; Thioredoxin reductase 1, cytoplasmic (Rattus norvegicus), O89049; purified TrxR1 substrate turnover, NADPH consumption readout; Potency, µM (titrated, usually from 114 µM), for inactives: top-dose activity change, negative = substrate turnover; 390,000 compounds, 0.01% hits; AID 588456, 2011; also: nearly all actives have a fitted effect of over 50% in size
#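 Rat TrxR1, dispensed at 90 nM, was prereduced with 400 uM NADPH (final) for 5 min at ~22 deg C, then incubated with compound 15 min before 400 uM selenite. A first-read NADPH fluorescence drop versus no-compound background flagged substrates.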
# * marks the source's active call; other numbers are inactive results; ? = inconclusive; . = no result given; [ ] = dose if it differs, or a comment. Shown are actives, neighbours in structure and some others; about 1.8% of the full set was active somewhere. Calls follow the shape of the dose curve; as a rule, active = well fitted curve in the direction sought with a large enough effect; inconclusive = small, poorly fitted or top-dose-only effect, or another doubt; inactive = no such curve, though single readings can be large; an effect the other way counts as inactive or inconclusive. % is scaled to controls: 0 for no effect and ±100 for the full control effect; potency is read from the fitted curve at half-maximal effect.
SMILES,VDR inh,TrxR1 inh,KAT2A inh,TrxR1 substrate
CCCCn1nnc(NC(=S)NC(=O)c2ccc(OCC)c([N+](=O)[O-])c2)n1,-11%,79µM*,-4%,4%
CCN(C(=O)Cn1cnc2onc(-c3ccc(F)cc3)c2c1=O)c1ccc(OC)cc1,5%,9%,-5%,-6%
COc1ccc(C(c2nnnn2C2CCCC2)N2CCc3ccccc3C2)cc1OC (configuration not stated),3%,7%[57.1 µM],-2%,-6%[57.1 µM]
Cn1c(N)c(C(=O)COC(=O)c2cc(-c3ccco3)nc3ccccc23)c(=O)n(C)c1=O,3%,13µM*,-26%,30%[57.1 µM]
O=C(NC(NNc1ccc([N+](=O)[O-])cc1)(C(F)(F)F)C(F)(F)F)c1ccc(Cl)cc1,79µM*,?,-26%,-8%[57.1 µM]
CCOc1cc(/C=N/O)ccc1OCc1ccc(F)cc1,50µM*,10%,-3%,3%
CNC1C(O)C2OC3OC(C)CC(=O)[C@@]3(O)O[C@H]2[C@H](NC)C1O (some centres not stated),6%,.,0%,.
Nc1ncnc(Sc2ncccn2)c1[N+](=O)[O-],10%,1.4µM*,-8%,-1%
Cc1ccc(S(=O)(=O)c2cc3c(=O)n4ccccc4nc3n(Cc3ccco3)c2=N)cc1C,4%,-10%,16µM*,17%
COc1ccc(OC)c(/C=C/c2cc3ccccc3cn2)c1,.,3%,.,-3%
Cc1ccc(S(=O)(=O)N2CCCN(C)CC2)cc1,-13%,28µM*,-4%,5%
CC(=O)N1CCN(/[N+]([O-])=N/Oc2ccc([N+](=O)[O-])cc2[N+](=O)[O-])CC1,.,10µM*,.,-4%
CNc1ccc(C(=O)OCC(=O)NC(=O)NC2CCCCC2)cc1[N+](=O)[O-],-4%,19%,-8%,-1%
O=C(Nc1ccc(Br)cc1F)c1cnn2c1NC(=C1CC1)C=C2C(F)F,.,9%,.,4%
CC(C)C[C@H](NC(=O)[C@H](CC(C)C)NC(=O)[C@H](CCC(N)=O)NC(=O)[C@H](CO)NC(=O)[C@@H]1CCCN1C(=O)[C@H](CO)NC(=O)[C@H](CO)NC(=O)[C@@H](NC(=O)[C@H](Cc1cnc[nH]1)NC(=O)[C@H](CCC(=O)O)NC(=O)[C@H](Cc1ccc(O)cc1)NC(=O)[C@H](CCCCN)NC(=O)[C@H](CCC(N)=O)NC(=O)[C@H](Cc1ccc(O)cc1)NC(=O)[C@H](CC(=O)O)NC(=O)[C@@H](NC(=O)[C@@H]1CCCN1C(=O)[C@H](CC(=O)O)NC(=O)[C@H](CC(N)=O)NC(=O)[C@H](CC(=O)O)NC(=O)CNC(=O)[C@H](CC(=O)O)NC(=O)[C@@H]1CCCN1C(=O)[C@H](CCC(N)=O)NC(=O)[C@H](Cc1ccc(O)cc1)NC(=O)[C@H](C)NC(=O)[C@H](Cc1c[nH]c2ccccc12)NC(=O)[C@H](Cc1ccccc1)NC(=O)[C@@H](NC(=O)[C@@H](N)CO)[C@@H](C)O)[C@@H](C)O)[C@@H](C)O)C(=O)N[C@@H](C)C(=O)N1CCC[C@H]1C(=O)NCC(=O)N[C@@H](CC(=O)O)C(=O)N[C@@H](Cc1ccc(O)cc1)C(=O)O,-4%,.,1%,.
Cc1cn([C@@H]2C[C@H](N=[N+]=N)[C@H](CO)O2)c(=O)[nH]c1=O,-1%,.,2%[21.4 µM],.
O=[N+]([O-])c1cccc(-c2nc3ccc([N+](=O)[O-])cc3[nH]2)c1,32µM*,33%,-8%,-3%
CCOC(=O)N(C)OC(=O)Nc1ccc(Cl)c(Cl)c1,-90%,16µM*,-7%,7%[57.1 µM]
CC[N+]1(CC(=O)c2ccc(Br)cc2)CCCCC1,.,8%,.,4%
C=C[C@@H]1c2cc(C)ccc2N(S(=O)(=O)c2ccc(C)cc2)[C@H](c2ccc(C(C)(F)F)cc2)C1(C#N)C#N,.,29%,.,5%
CC1CCCC(C)N1C(=O)COC(=O)/C=C/c1ccco1 (configuration not stated),6%,50µM*,-5%,3%
CCN1C(=O)[C@H]2[C@H]3[C@H](O)[C@H](O)CC(=O)[C@@H]3CC[C@H]2C1=O,.,12%,.,0%
COc1ccc(/C=C2\CCC(C3CCCC3)C2=O)cc1Cn1cccn1 (configuration not stated),-13%,8%,-10%,-7%
CCCCCCCC1=CC2=CC(=O)C(C)(OC(C)=O)C(=O)C2=CN1CCc1ccccc1 (configuration not stated),.,.,-14%,.
CC(=O)N1CCN(c2ccc(NC(=O)c3ccc(OCc4ccccc4)cc3)cc2)CC1,28µM*,26%,-4%,5%
SMILES,VDR inh,TrxR1 inh,KAT2A inh,TrxR1 substrate
CC(C)(O)C#Cc1ccc(C(=O)N2CCCC(CNS(=O)(=O)c3cccs3)C2)o1 (configuration not stated),7%,13µM*,-12%,1%
C=C(CCC12O[C@H](C(=O)O)[C@@](O)(C(=O)O)[C@](C(=O)O)(O1)[C@H](OC(=O)/C=C/[C@@H](C)C[C@@H](C)CC)[C@H]2O)[C@@H](OC(C)=O)[C@H](C)Cc1ccccc1,?,.,5µM*,.
Cc1ccc(-n2ncc3c(=O)n(CC(N)=O)cnc32)cc1C,-9%,22%,4µM*,10%
CCn1c(=S)[nH]c2cc(Cl)ccc21,-4%,11%,0%,0%
C#CCN(C1CCCC1)S(=O)(=O)C=C,.,?,.,2%
CCC(=O)OCOc1ccc(/C=C2/CCC(CN(C)C)C2=O)cc1 (configuration not stated),10µM*,1.1µM*,.,-13%
O=[N+]([O-])c1ccc(Nc2ccccn2)c([N+](=O)[O-])c1,9%,20%,-29%,2%
COc1ccc(CNC(=O)c2cnn(-c3ccc(C)cc3)c2-n2cccc2)cc1OC,10%,21%[57.1 µM],-1%,-3%[57.1 µM]
CCCOc1ccc(CN(C(=O)c2cc(=O)c3ccc(C)cc3o2)C2CCS(=O)(=O)C2)cc1 (configuration not stated),-6%,3%,-3%,-6%
COc1ccc(/C=N/NC(=O)COc2ccc3ccccc3c2)c(C(=O)O)c1OC,79µM*,0%[57.1 µM],3%,7%[57.1 µM]
Oc1ccc(C2=NN(c3ccccc3)C(c3ccc(F)cc3)C2)cc1 (configuration not stated),7%,?,-11%,317%
N#CC1=C(N)C2=CCCC[C@H]2[C@H](c2ccc(Br)cc2)C1(C#N)C#N,?,5µM*,7%,3%
CC(C)OCCCn1c(SCc2cccc(Br)c2)nc2c(sc3ccccc32)c1=O,1%,17%[57.1 µM],-8%,-1%[57.1 µM]
Cc1ccc(/C=C/C(=O)OC(C)C(=O)Nc2ccc(Cl)cn2)o1 (configuration not stated),?,14µM*,-1%,1%
O=C(c1ccccc1)n1c(=O)cc[nH]c1=O,-8%,32%[57.1 µM],-1%,13%[57.1 µM]
CC1CCCC(NC(=O)COC(=O)/C=C/c2ccco2)C1C (configuration not stated),-13%,22µM*,-6%,-1%
COc1cc2nc(N3CCCN(C)CC3)nc(N)c2cc1OC,.,-17%,.,77%
CC1CN(C(=O)COC(=O)c2ccc(N)c([N+](=O)[O-])c2)CC(C)O1 (configuration not stated),9%,4%,4%,6%[57.1 µM]
CC(=O)Nc1ccc(NC(=O)c2nc(S(=O)(=O)Cc3ccccc3)ncc2Cl)cc1,-22%,15%,-28%,-2%
N#CC1=C(N)C2=CCCC[C@H]2[C@H](c2ccccc2)C1(C#N)C#N,79µM*,?,-4%,-1%
O=C(C[N+]1(CCO)CCOCC1)c1ccc2ccccc2c1,.,12%,.,5%
COC(=O)C1Cc2ccccc2CN1S(=O)(=O)c1ccc(F)cc1 (configuration not stated),5%,22%[57.1 µM],5%,9%[57.1 µM]
CCCCCc1cc[n+](CC(=O)c2ccccc2)cc1,.,2%,.,10%[0.0914 µM]
CC(C)(C)C1CCc2c(sc(N)c2C(N)=O)C1 (configuration not stated),79µM*,-7%,-10%,1%
CCN(Cc1ccc(OC)c(F)c1)C(=O)CCl,-8%,25µM*,-1%,3%
SMILES,VDR inh,TrxR1 inh,KAT2A inh,TrxR1 substrate
CN(C)CC/C=C1/c2ccccc2CS(=O)(=O)c2ccccc21,3%,14%,.,3%
Cc1ccc(/C=C/C(=O)OCC(=O)N2CC(=O)Nc3ccccc32)o1,-24%,28µM*,3%,-7%[57.1 µM]
C=CCN1C(=O)N/C(=C/c2ccc(C)o2)C1=O,-27%,50µM*,-18%,-9%
CCCOc1ccc(OC(=O)c2c(-c3ccccc3Cl)noc2C)cc1,12%,6%[57.1 µM],-12%,-5%[57.1 µM]
COC(=O)N1C(=O)[C@](c2ccc(OC)cc2)(C(C)C)N1C(=O)OC,3%,?,0%,7%
O=C(NC[C@@H](O)CO)c1c(I)c(C(=O)NC[C@@H](O)CO)c(I)c(N(CCO)C(=O)CO)c1I,6%,.,-4%[21.4 µM],.
